# Source: the supplement of paper PMC4466140
# What was measured:
# Experiment in all cases: SPOT peptide array binding signal intensity (averaged, normalized) (arbitrary units (background-subtracted, floor 0; scale differs between SH3 domains)); higher = stronger binding of the SH3 domain to the peptide
# AgAbp1 = target: AgAbp1
# Procedure, shortened: (§1)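 The binding signal is the normalized, background-subtracted spot intensity averaged over replicates; its arbitrary units differ between domains. It was obtained by incubating 10 μg/ml GST-fused SH3 domains from four yeast species overnight at 4°C in TBS-based blocking buffer on cellulose membranes with synthetic 15-mer peptides, cysteines replaced by serines, then detecting with anti-GST antibody, HRP anti-mouse secondary and luminol.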
# AgBbc1 = target: AgBbc1
# Procedure, shortened: as §1
# AgBem1-D1 = target: AgBem1-D1
# Procedure, shortened: as §1
# AgBzz1-D1 = target: AgBzz1-D1
# Procedure, shortened: as §1
# AgBzz1-D2 = target: AgBzz1-D2
# Procedure, shortened: as §1
# AgCyk3 = target: AgCyk3
# Procedure, shortened: as §1
# AgFus1 = target: AgFus1
# Procedure, shortened: as §1
# AgHof1 = target: AgHof1
# Procedure, shortened: as §1
# AgHse1 = target: AgHse1
# Procedure, shortened: as §1
# AgLsb1 = target: AgLsb1
# Procedure, shortened: as §1
# AgLsb4 = target: AgLsb4
# Procedure, shortened: as §1
# AgMyo5 = target: AgMyo5
# Procedure, shortened: as §1
# AgNbp2 = target: AgNbp2
# Procedure, shortened: as §1
# AgRvs167 = target: AgRvs167
# Procedure, shortened: as §1
# AgSho1 = target: AgSho1
# Procedure, shortened: as §1
# AgSla1-D1-D2 = target: AgSla1-D1-D2
# Procedure, shortened: as §1
# AgSla1-D3 = target: AgSla1-D3
# Procedure, shortened: as §1
# CaAbp1-D1 = target: CaAbp1-D1
# Procedure, shortened: as §1
# CaAbp1-D2 = target: CaAbp1-D2
# Procedure, shortened: as §1
# CaBbc1 = target: CaBbc1
# Procedure, shortened: as §1
# CaBem1-D1 = target: CaBem1-D1
# Procedure, shortened: as §1
# CaBzz1-D1 = target: CaBzz1-D1
# Procedure, shortened: as §1
# CaBzz1-D2 = target: CaBzz1-D2
# Procedure, shortened: as §1
# CaCyk3 = target: CaCyk3
# Procedure, shortened: as §1
# CaFus1 = target: CaFus1
# Procedure, shortened: as §1
# CaHof1 = target: CaHof1
# Procedure, shortened: as §1
# CaHse1 = target: CaHse1
# Procedure, shortened: as §1
# CaLsb1 = target: CaLsb1
# Procedure, shortened: as §1
# CaLsb4 = target: CaLsb4
# Procedure, shortened: as §1
# CaMyo5 = target: CaMyo5
# Procedure, shortened: as §1
# CaNbp2 = target: CaNbp2
# Procedure, shortened: as §1
# CaRvs167 = target: CaRvs167
# Procedure, shortened: as §1
# CaRvs167-3 = target: CaRvs167-3
# Procedure, shortened: as §1
# CaSho1 = target: CaSho1
# Procedure, shortened: as §1
# CaSla1-D1-D2 = target: CaSla1-D1-D2
# Procedure, shortened: as §1
# CaSla1-D3 = target: CaSla1-D3
# Procedure, shortened: as §1
# ScAbp1 = target: ScAbp1
# Procedure, shortened: as §1
# ScBbc1 = target: ScBbc1
# Procedure, shortened: as §1
# ScBem1-D1 = target: ScBem1-D1
# Procedure, shortened: as §1
# ScBzz1-D1 = target: ScBzz1-D1
# Procedure, shortened: as §1
# ScBzz1-D2 = target: ScBzz1-D2
# Procedure, shortened: as §1
# ScCyk3 = target: ScCyk3
# Procedure, shortened: as §1
# ScFus1 = target: ScFus1
# Procedure, shortened: as §1
# ScHof1 = target: ScHof1
# Procedure, shortened: as §1
# ScHse1 = target: ScHse1
# Procedure, shortened: as §1
# ScLsb1 = target: ScLsb1
# Procedure, shortened: as §1
# ScLsb2 = target: ScLsb2
# Procedure, shortened: as §1
# ScLsb3 = target: ScLsb3
# Procedure, shortened: as §1
# ScLsb4 = target: ScLsb4
# Procedure, shortened: as §1
# ScMyo3 = target: ScMyo3
# Procedure, shortened: as §1
# ScMyo5 = target: ScMyo5
# Procedure, shortened: as §1
# ScNbp2 = target: ScNbp2
# Procedure, shortened: as §1
# ScPex13 = target: ScPex13
# Procedure, shortened: as §1
# ScRvs167 = target: ScRvs167
# Procedure, shortened: as §1
# ScSho1 = target: ScSho1
# Procedure, shortened: as §1
# ScSla1-D1-D2 = target: ScSla1-D1-D2
# Procedure, shortened: as §1
# ScSla1-D3 = target: ScSla1-D3
# Procedure, shortened: as §1
# SpAbp1-D1 = target: SpAbp1-D1
# Procedure, shortened: as §1
# SpBbc1 = target: SpBbc1
# Procedure, shortened: as §1
# SpBzz1-D1 = target: SpBzz1-D1
# Procedure, shortened: as §1
# SpBzz1-D2 = target: SpBzz1-D2
# Procedure, shortened: as §1
# SpCyk3 = target: SpCyk3
# Procedure, shortened: as §1
# SpHof1 = target: SpHof1
# Procedure, shortened: as §1
# SpHof1-2 = target: SpHof1-2
# Procedure, shortened: as §1
# SpHof1-3 = target: SpHof1-3
# Procedure, shortened: as §1
# SpHse1 = target: SpHse1
# Procedure, shortened: as §1
# SpLsb1 = target: SpLsb1
# Procedure, shortened: as §1
# SpLsb4 = target: SpLsb4
# Procedure, shortened: as §1
# SpMyo1 = target: SpMyo1
# Procedure, shortened: as §1
# SpNbp2 = target: SpNbp2
# Procedure, shortened: as §1
# SpPex13 = target: SpPex13
# Procedure, shortened: as §1
# SpRvs167 = target: SpRvs167
# Procedure, shortened: as §1
# SpSla1-D1-D2 = target: SpSla1-D1-D2
# Procedure, shortened: as §1
# SpSla1-D3 = target: SpSla1-D3
# Procedure, shortened: as §1
binder,measurement,setting,value
SAPDIPPRSPNRNAH,SPOT peptide array binding signal intensity,AgAbp1,≤ 0
same,SPOT peptide array binding signal intensity,AgBbc1,498
same,SPOT peptide array binding signal intensity,AgBem1-D1,≤ 0
same,SPOT peptide array binding signal intensity,AgBzz1-D1,34.5
same,SPOT peptide array binding signal intensity,AgBzz1-D2,≤ 0
same,SPOT peptide array binding signal intensity,AgCyk3,≤ 0
same,SPOT peptide array binding signal intensity,AgFus1,≤ 0
same,SPOT peptide array binding signal intensity,AgHof1,≤ 0
same,SPOT peptide array binding signal intensity,AgHse1,≤ 0
same,SPOT peptide array binding signal intensity,AgLsb1,324
same,SPOT peptide array binding signal intensity,AgLsb4,328
same,SPOT peptide array binding signal intensity,AgMyo5,≤ 0
same,SPOT peptide array binding signal intensity,AgNbp2,3.5
same,SPOT peptide array binding signal intensity,AgRvs167,36.3
same,SPOT peptide array binding signal intensity,AgSho1,≤ 0
same,SPOT peptide array binding signal intensity,AgSla1-D1-D2,≤ 0
same,SPOT peptide array binding signal intensity,AgSla1-D3,≤ 0
same,SPOT peptide array binding signal intensity,CaAbp1-D1,≤ 0
same,SPOT peptide array binding signal intensity,CaAbp1-D2,4.5
same,SPOT peptide array binding signal intensity,CaBbc1,575
same,SPOT peptide array binding signal intensity,CaBem1-D1,1
same,SPOT peptide array binding signal intensity,CaBzz1-D1,85
same,SPOT peptide array binding signal intensity,CaBzz1-D2,≤ 0
same,SPOT peptide array binding signal intensity,CaCyk3,3
same,SPOT peptide array binding signal intensity,CaFus1,≤ 0
same,SPOT peptide array binding signal intensity,CaHof1,≤ 0
same,SPOT peptide array binding signal intensity,CaHse1,9.75
same,SPOT peptide array binding signal intensity,CaLsb1,0.25
same,SPOT peptide array binding signal intensity,CaLsb4,4890
same,SPOT peptide array binding signal intensity,CaMyo5,≤ 0
QFDLKMPSKPIHNLK,SPOT peptide array binding signal intensity,AgAbp1,≤ 0
same,SPOT peptide array binding signal intensity,AgBbc1,0.5
same,SPOT peptide array binding signal intensity,AgBem1-D1,103
same,SPOT peptide array binding signal intensity,AgBzz1-D1,3.5
same,SPOT peptide array binding signal intensity,AgBzz1-D2,≤ 0
same,SPOT peptide array binding signal intensity,AgCyk3,≤ 0
same,SPOT peptide array binding signal intensity,AgFus1,48.5
same,SPOT peptide array binding signal intensity,AgHof1,≤ 0
same,SPOT peptide array binding signal intensity,AgHse1,85.5
same,SPOT peptide array binding signal intensity,AgLsb1,≤ 0
same,SPOT peptide array binding signal intensity,AgLsb4,3.5
same,SPOT peptide array binding signal intensity,AgMyo5,≤ 0
same,SPOT peptide array binding signal intensity,AgNbp2,63.5
same,SPOT peptide array binding signal intensity,AgRvs167,0.333
same,SPOT peptide array binding signal intensity,AgSho1,57
same,SPOT peptide array binding signal intensity,AgSla1-D1-D2,≤ 0
same,SPOT peptide array binding signal intensity,AgSla1-D3,≤ 0
same,SPOT peptide array binding signal intensity,CaAbp1-D1,≤ 0
same,SPOT peptide array binding signal intensity,CaAbp1-D2,≤ 0
same,SPOT peptide array binding signal intensity,CaBbc1,9.5
same,SPOT peptide array binding signal intensity,CaBem1-D1,25
same,SPOT peptide array binding signal intensity,CaBzz1-D1,≤ 0
same,SPOT peptide array binding signal intensity,CaBzz1-D2,8
same,SPOT peptide array binding signal intensity,CaCyk3,1.5
same,SPOT peptide array binding signal intensity,CaFus1,446
same,SPOT peptide array binding signal intensity,CaHof1,≤ 0
same,SPOT peptide array binding signal intensity,CaHse1,49.8
same,SPOT peptide array binding signal intensity,CaLsb1,≤ 0
same,SPOT peptide array binding signal intensity,CaLsb4,142
same,SPOT peptide array binding signal intensity,CaMyo5,8
same,SPOT peptide array binding signal intensity,CaNbp2,202
same,SPOT peptide array binding signal intensity,CaRvs167,1.67
same,SPOT peptide array binding signal intensity,CaRvs167-3,≤ 0
same,SPOT peptide array binding signal intensity,CaSho1,376
same,SPOT peptide array binding signal intensity,CaSla1-D1-D2,68
same,SPOT peptide array binding signal intensity,CaSla1-D3,77
same,SPOT peptide array binding signal intensity,ScAbp1,≤ 0
same,SPOT peptide array binding signal intensity,ScBbc1,0.25
same,SPOT peptide array binding signal intensity,ScBem1-D1,≤ 0
same,SPOT peptide array binding signal intensity,ScBzz1-D1,≤ 0
same,SPOT peptide array binding signal intensity,ScBzz1-D2,3.5
same,SPOT peptide array binding signal intensity,ScCyk3,≤ 0
same,SPOT peptide array binding signal intensity,ScFus1,70
same,SPOT peptide array binding signal intensity,ScHof1,0.5
same,SPOT peptide array binding signal intensity,ScHse1,57
same,SPOT peptide array binding signal intensity,ScLsb1,9
same,SPOT peptide array binding signal intensity,ScLsb2,1
same,SPOT peptide array binding signal intensity,ScLsb3,74
same,SPOT peptide array binding signal intensity,ScLsb4,21
same,SPOT peptide array binding signal intensity,ScMyo3,≤ 0
same,SPOT peptide array binding signal intensity,ScMyo5,≤ 0
same,SPOT peptide array binding signal intensity,ScNbp2,79.5
same,SPOT peptide array binding signal intensity,ScPex13,23.8
same,SPOT peptide array binding signal intensity,ScRvs167,2.83
same,SPOT peptide array binding signal intensity,ScSho1,198
same,SPOT peptide array binding signal intensity,ScSla1-D1-D2,59
same,SPOT peptide array binding signal intensity,ScSla1-D3,150
same,SPOT peptide array binding signal intensity,SpAbp1-D1,0.5
same,SPOT peptide array binding signal intensity,SpBbc1,1.5
same,SPOT peptide array binding signal intensity,SpBzz1-D1,104
same,SPOT peptide array binding signal intensity,SpBzz1-D2,≤ 0
same,SPOT peptide array binding signal intensity,SpCyk3,≤ 0
same,SPOT peptide array binding signal intensity,SpHof1,9
same,SPOT peptide array binding signal intensity,SpHof1-2,11.8
same,SPOT peptide array binding signal intensity,SpHof1-3,≤ 0
same,SPOT peptide array binding signal intensity,SpHse1,136
same,SPOT peptide array binding signal intensity,SpLsb1,≤ 0
same,SPOT peptide array binding signal intensity,SpLsb4,318
same,SPOT peptide array binding signal intensity,SpMyo1,≤ 0
same,SPOT peptide array binding signal intensity,SpNbp2,74.5
same,SPOT peptide array binding signal intensity,SpPex13,1
same,SPOT peptide array binding signal intensity,SpRvs167,≤ 0
same,SPOT peptide array binding signal intensity,SpSla1-D1-D2,5
same,SPOT peptide array binding signal intensity,SpSla1-D3,30
